# Screening data deposited in PubChem BioAssay by several laboratories.
# HSF1 inh: HSF1 inhibition; NIH3T3-HGL HSE-luciferase, MG132-induced, luminescence 8 h; stronger effect = lower value; activity change, negative = inhibition, % at 7.5 µM (by protocol); hit rate 0.77% among 300,000; AID 2098;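 active = more than half of replicate wells show activity change below -50%, luminescence cut by over half; inconclusive = some wells, but at most half, below -50%; inactive = no replicate well below -50%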;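 also: luciferase reports HSF-1 transcriptional activity via heat shock element; 0% = median of DMSO wells and -100% = zero luminescence signal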
# HSF1 activator: increases HSF-1 driven luciferase reporter signal. activation, % at 9 µM. NIH3T3-HGL HSF-1 luciferase reporter, MG132, 8 h; 100% = twice DMSO control signal. AID 504408. hit rate 1.7% among 300,000;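 active = mean replicate activation of at least 50% with a set share of replicates each reaching 50%; inconclusive = only one of those two conditions met; inactive = mean below 50% and too few replicates reaching it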;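 also: 0% = median of the neutral control wells and 100% = twice that signal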
# GAA850 FXN act: frataxin GAA850 promoter activation; HEK293 lucGAA850 FXN promoter luciferase reporter, 24 h; percent of 10 µM SAHA response; activation, % at 6 µM; hit rate 0.56% among 360,000;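 active = activation above the average of all compounds screened plus 3 SD, cutoff fixed separately per campaign, cut at about 7.5% in these data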;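 also: 0% = DMSO wells and 100% = 10 µM SAHA wells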
# NR0B1 inh: inhibits human nuclear receptor DAX1; HEK293 Gal4-DAX1 luciferase reporter, luminescence; P51843; inhibition, % at 6.75 µM; AID 504766; hit rate 0.99% among 340,000;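 active = inhibition above the mean over all tested compounds plus 3 SD, cut at about 4.2% in these data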;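 also: 0% = DAX1-transfected cells with DMSO and 100% = empty-vector control cells with DMSO; inhibition shows as a rise in luminescence from relieved DAX1 repression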
# Target sequence (P51843 207-470 limits assumed): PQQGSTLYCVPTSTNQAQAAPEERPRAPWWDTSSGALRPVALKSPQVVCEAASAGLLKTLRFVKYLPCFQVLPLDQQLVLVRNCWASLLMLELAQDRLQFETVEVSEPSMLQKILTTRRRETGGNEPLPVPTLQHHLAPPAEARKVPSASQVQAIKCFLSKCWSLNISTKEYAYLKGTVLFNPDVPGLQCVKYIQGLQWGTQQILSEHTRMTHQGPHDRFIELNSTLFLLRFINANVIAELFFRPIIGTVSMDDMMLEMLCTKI
# AHR activator: activators of human aryl hydrocarbon receptor; P35869; activation, % at 5 µM; AID 2796; AHR-responsive luciferase reporter cells, luminescence; hit rate 2.5% among 320,000; in the data active = activation above about 47%;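 also: 0% = vehicle wells and 100% = reference agonist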
# * hit, by the source's call; ? = inconclusive; / = no result given. An excerpt weighted towards active compounds, which were near 5.4% of everything screened.
SMILES,HSF1 inh,HSF1 activator,GAA850 FXN act,NR0B1 inh,AHR activator
C=CCn1c(C)nc2c(sc3nc4c(cc32)COC(C)(C)C4)c1=O,31,53*,5,4.7*,0
NC(=O)c1ccc(Cn2c(C(=O)c3cc(Cl)c(N)c(Cl)c3)c3ccccc3[n+]2[O-])cc1,/,/,-1,2,78*
COc1cc(/C=N/O)ccc1OCc1ccc(C(=O)O)cc1,-77*,-81,1,-6,-15
Cc1cc(Nc2ccccc2F)n2nc(C)nc2n1,-9,-6,-1,3,3
O=C1c2ccccc2S(=O)(=O)N1Cc1nnc(-c2ccccc2Br)o1,14,1,5,0,/
Cc1ccc(C(=O)NCC(=O)OCC(=O)Nc2cc(S(=O)(=O)N3CCOCC3)ccc2Cl)s1,/,/,0,1,0
O=C(Nc1ccc2c(c1)OCCO2)c1ccc(Br)c(S(=O)(=O)N2CCOCC2)c1,/,/,-10,-4,/
O=C(Nc1ccc2c(c1)OCO2)Nc1ccc(Cl)cc1Cl,12,16,1,-1,1
Cc1cc(C)cc(-n2c3nc4ccccc4nc3c3c(=O)n(Cc4ccco4)cnc32)c1,85,119*,-1,0,4
Cc1ccc(N(CC(=O)NC2CCCC2)C(=O)c2nsc(Cl)c2Cl)cc1,-5,4,-1,-2,11
CC1CCCN(CC(=O)Nc2ccc(S(=O)(=O)N3C(C)CCCC3C)cc2)C1 (stereo not given),/,/,2,0,/
O=C(COc1ccc(S(=O)(=O)N2CCOCC2)cc1Cl)NCC1CCCO1 (stereo not given),-9,-28,0,2,2
CCCCCCCCS(=O)C1CS(=O)(=O)CC1O (stereo not given),3,16,0,4.7*,2
Nc1nnc(-c2ccc(Cl)c(Cl)c2)s1,8,26,1,5.8*,-3
COc1ccc(S(=O)(=O)N2CCN(C(=O)C3CC3)CC2)cc1,2,18,-2,4.2*,1
Cc1ccsc1CN(C)CC(=O)N(C)CC(=O)Nc1c(Cl)cccc1Cl,/,/,1,3,/
CCOC(=O)c1cnc2c(C)cc(Cl)cc2c1N1CCN(C)CC1,-6,7,4,0,4
CC(C)c1cc(C(=O)OCC(=O)NC2CCS(=O)(=O)C2)c(O)c(C(C)C)c1 (stereo not given),/,/,1,1,/
COc1ccc(C(=O)CCNc2ccc(F)cc2)cc1,0,25,3,5.2*,-3
COc1cc(C(=O)Nc2ccccc2N2CCCCC2)cc(OC)c1OC,-2,1,-1,-1,8
COc1ccc(OC)c(/C=C/C(=O)c2ccc3c(c2)OCCO3)c1,53,66*,3,-2,24
COc1cccc(-c2noc(-c3ccc4c(c3)OCO4)n2)c1,4,26,0,4.3*,25
NCCCn1c(C(=O)c2cc(Cl)c(N)c(Cl)c2)c2ccc(C(F)(F)F)cc2[n+]1[O-],3,-14,-1,2,57*
CC(=O)c1csc(-c2ccccc2)n1,-8,2,1,5.4*,3
Cc1ccc(C)c(S(=O)(=O)N2CCN(C(=O)Cc3ccc(S(=O)(=O)N4CCOCC4)s3)CC2)c1,8,1,2,-2,2
SMILES,HSF1 inh,HSF1 activator,GAA850 FXN act,NR0B1 inh,AHR activator
CCCOC1CCCN(C(=O)c2cc(COc3ccc(-n4cncn4)cc3)on2)C1 (stereo not given),32,60*,0,0,5
CCOC(=O)/C(=C\c1ccc(OC(F)F)cc1)C1=Nn2c(nnc2-c2ccc(Cl)cc2)SC1,-83*,-83,8.2*,-1,2
Cc1ccc(-c2csc(N(CC3CCCO3)C(=O)c3ccco3)n2)cc1 (stereo not given),11,39,2,-2,51*
CNC(=S)N/N=C(\C)c1ccc2c(c1)OCO2,5,6,0,2,72*
CC(C)CC(/C(O)=C(\C#N)c1nc2ccccc2[nH]1)N1C(=O)c2ccccc2C1=O (stereo not given),34,75*,0,0,47
O=C(Nc1ccccc1)c1ccc(NC(=O)C2CC2)cc1,27,54*,3,0,-2
Cn1c(Cn2c(=O)sc3ccccc32)nnc1SCC(=O)Nc1ccccc1,0,4,-2,2,9
COc1cccc(C(=O)NCCS(=O)(=O)NCCc2ccccc2)c1,34,59*,1,1,6
O=c1c(Cl)c(N/N=C/c2ccc(Cl)cc2)cnn1-c1ccccc1,11,9,0,0,50*
CCOC(=O)N1CCN(C(=O)c2cccn3c(=O)c4cc(Cl)ccc4nc23)CC1,2,-13,-1,0,91*
CC1CCN(C(=O)COC(=O)c2ccc3c(c2)C(=O)N(Cc2ccco2)C3=O)CC1,/,/,0,0,/
Cc1cc(C)n(S(=O)(=O)/C=C/c2ccccc2)n1,53,54*,-8,-1,-3
COC(=O)c1cc(=O)n(Cc2cccs2)c(=Nc2ccccc2)s1,27,32,3,4.3*,0
CCOc1ccc(NC(=S)Nc2ccccc2C2(C)CC2)cc1,-12,-20,1,0,0
N#CCSc1nnc(-c2ccc3c(c2)OCO3)o1,5,-3,2,0,4
CCN(CC)CCN1C(=O)C(=O)/C(=C(/O)c2cnn(-c3ccccc3)c2C)C1c1cccnc1 (stereo not given),-2,2,-2,-1,-1
Cc1cc(C)c2c3c(cn2n1)c(=O)n(C)c(=O)n3C,0,13,0,1,5
Cc1ccc(S(=O)(=O)NCc2nnnn2-c2ccc(F)cc2)cc1,/,/,-2,0,/
Cc1ccc2nc(-c3ccc(SCC(=O)Nc4ccc5c(c4)OCCO5)nc3)[nH]c2c1,36,55*,4,2,30
CC(=O)Oc1ccc(-c2nc(-c3cccnc3)no2)cc1,22,35,0,0,0
CNC(=O)/C(C#N)=C/c1ccc(-c2ccccc2[N+](=O)[O-])o1,-1,8,5,1,20
Cc1ccccc1N/N=C/c1sc(=O)n(Cc2cccc(C(=O)O)c2)c1Cl,12,8,0,0,3
O=C(CSc1cc(Cl)ccc1Cl)NC1CCCC1,0,10,1,5.4*,0
Cc1ccc(-c2cc(-c3ccco3)c3c(N)c(C(=O)NN)oc3n2)cc1,0,-6,3,1,42
COc1ccc([C@H]2CC(=O)C=C(c3ccc(C)c(F)c3)C2)cc1,/,/,-1,2,0
CCOC(=O)C1(C)CCCN(C(=O)c2ccc(F)cc2Cl)C1 (stereo not given),/,/,-3,/,/
Cc1ccc(S(=O)(=O)N2c3ccccc3OCC2c2ccccc2)cc1 (stereo not given),5,56*,1,1,1
O=C(Cn1nc(-c2ccccc2)ccc1=O)NCc1ccc(F)cc1,-2,-9,1,0,2
CCOc1ccc(-c2nnc3ccc(SC(C)C)nn23)cc1,4,7,0,0,51*
